Laboratory results as given in the supplement of paper PMC11732987, “Enantioselective OTUD7B fragment discovery through chemoproteomics screening and high-throughput optimisation” (Communications Chemistry, 2025).

Legend:
Experiment in all cases: log2 ratio of Biotin-Ahx-Ub-VS probe labelling (fragment/DMSO); higher = less target engagement (more negative = stronger competition), active = hit call of the paper (q ≤ 0.05, log2 ratio ≤ -1)
Details in all cases: compound concentration: 200 uM; treatment time: 3 h
[1] = molecular target: T1, ALG13 (UniProt Q9NP73)
T1 sequence (whole entry): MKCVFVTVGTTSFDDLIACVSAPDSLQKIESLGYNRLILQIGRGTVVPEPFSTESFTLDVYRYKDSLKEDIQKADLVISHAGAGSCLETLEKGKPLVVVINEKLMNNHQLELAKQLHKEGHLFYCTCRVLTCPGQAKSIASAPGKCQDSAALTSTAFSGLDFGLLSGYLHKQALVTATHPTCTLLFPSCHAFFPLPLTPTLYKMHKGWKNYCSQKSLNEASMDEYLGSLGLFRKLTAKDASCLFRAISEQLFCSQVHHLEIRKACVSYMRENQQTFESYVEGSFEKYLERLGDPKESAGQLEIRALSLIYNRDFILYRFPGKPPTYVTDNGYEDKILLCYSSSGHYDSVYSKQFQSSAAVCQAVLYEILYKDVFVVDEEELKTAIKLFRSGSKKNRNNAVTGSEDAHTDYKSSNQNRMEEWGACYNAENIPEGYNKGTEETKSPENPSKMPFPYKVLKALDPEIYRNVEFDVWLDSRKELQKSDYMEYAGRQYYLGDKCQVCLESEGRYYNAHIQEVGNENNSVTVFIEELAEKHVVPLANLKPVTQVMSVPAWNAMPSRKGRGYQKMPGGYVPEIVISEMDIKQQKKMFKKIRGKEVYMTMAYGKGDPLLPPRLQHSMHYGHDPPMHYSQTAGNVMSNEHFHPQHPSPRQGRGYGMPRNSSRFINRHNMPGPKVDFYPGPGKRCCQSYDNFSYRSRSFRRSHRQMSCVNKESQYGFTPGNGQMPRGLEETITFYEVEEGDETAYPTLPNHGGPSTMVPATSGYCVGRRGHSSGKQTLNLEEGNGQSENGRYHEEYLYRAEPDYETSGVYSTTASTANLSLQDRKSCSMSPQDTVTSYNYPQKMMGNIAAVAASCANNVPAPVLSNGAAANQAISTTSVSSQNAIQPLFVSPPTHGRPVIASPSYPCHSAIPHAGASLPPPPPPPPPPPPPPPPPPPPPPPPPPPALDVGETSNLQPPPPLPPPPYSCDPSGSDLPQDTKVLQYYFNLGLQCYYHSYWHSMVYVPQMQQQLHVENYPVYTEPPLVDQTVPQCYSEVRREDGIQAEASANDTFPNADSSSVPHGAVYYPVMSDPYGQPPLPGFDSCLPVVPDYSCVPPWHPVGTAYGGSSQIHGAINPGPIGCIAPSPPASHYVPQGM
Outline: (§1)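 HEK293T lysate (495 µg per sample, in Tris/CHAPS/IGEPAL buffer with protease inhibitors) was exposed in triplicate for 3 h to fragment at 200 µM or to vehicle, then to Biotin-Ahx-Ub-VS at 0.5 µM final for 1 h. Labelled DUBs were enriched on NeutrAvidin, digested with LysC and trypsin, and analysed by diaPASEF LC-MS/MS. Spectronaut label-free quantities were normalised to the global median, and values are average log2 ratios of fragment over vehicle from an unpaired t-test. Only proteins with ≥2 unique peptides were used.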

[2] = molecular target: ATXN3 (UniProt P54252)
Outline: as §1

[3] = molecular target: T2, BAP1 (UniProt Q92560)
T2 sequence (whole entry): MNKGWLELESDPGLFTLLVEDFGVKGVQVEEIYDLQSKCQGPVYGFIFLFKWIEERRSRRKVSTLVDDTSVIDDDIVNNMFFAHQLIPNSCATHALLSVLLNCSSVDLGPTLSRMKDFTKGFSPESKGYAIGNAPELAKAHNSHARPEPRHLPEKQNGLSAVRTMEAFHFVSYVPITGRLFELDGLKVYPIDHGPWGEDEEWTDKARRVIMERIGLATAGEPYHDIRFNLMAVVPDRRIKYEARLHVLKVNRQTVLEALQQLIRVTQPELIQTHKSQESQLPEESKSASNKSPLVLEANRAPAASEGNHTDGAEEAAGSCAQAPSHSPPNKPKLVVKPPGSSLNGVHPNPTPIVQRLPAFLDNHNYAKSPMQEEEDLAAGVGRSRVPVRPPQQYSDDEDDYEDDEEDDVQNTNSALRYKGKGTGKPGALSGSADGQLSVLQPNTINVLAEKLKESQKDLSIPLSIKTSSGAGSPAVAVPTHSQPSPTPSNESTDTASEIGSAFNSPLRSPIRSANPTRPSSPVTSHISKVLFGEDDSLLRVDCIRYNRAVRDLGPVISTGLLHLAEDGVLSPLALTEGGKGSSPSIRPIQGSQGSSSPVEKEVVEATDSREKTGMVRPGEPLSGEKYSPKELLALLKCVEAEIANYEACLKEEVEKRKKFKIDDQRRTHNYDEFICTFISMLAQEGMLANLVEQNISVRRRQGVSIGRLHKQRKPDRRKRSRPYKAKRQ
Outline: as §1

[4] = molecular target: EIF3F (UniProt O00303)
Outline: as §1

[5] = molecular target: EIF3H (UniProt O15372)
Outline: as §1

[6] = molecular target: T3, FAM105A (UniProt Q9NUU6)
T3 sequence (whole entry): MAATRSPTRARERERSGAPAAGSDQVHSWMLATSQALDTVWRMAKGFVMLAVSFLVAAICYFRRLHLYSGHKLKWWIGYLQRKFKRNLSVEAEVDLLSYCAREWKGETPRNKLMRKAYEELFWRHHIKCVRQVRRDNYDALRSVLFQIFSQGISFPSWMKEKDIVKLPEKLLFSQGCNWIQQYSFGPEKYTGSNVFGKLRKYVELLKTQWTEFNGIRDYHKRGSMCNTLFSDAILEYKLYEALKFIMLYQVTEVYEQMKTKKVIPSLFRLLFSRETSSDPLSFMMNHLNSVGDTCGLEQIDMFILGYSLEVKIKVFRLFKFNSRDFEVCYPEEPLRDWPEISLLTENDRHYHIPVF
Outline: as §1

[7] = molecular target: OTUB1 (UniProt Q96FW1)
Outline: as §1

[8] = molecular target: T4, OTUD4 (UniProt Q01804)
T4 sequence (whole entry): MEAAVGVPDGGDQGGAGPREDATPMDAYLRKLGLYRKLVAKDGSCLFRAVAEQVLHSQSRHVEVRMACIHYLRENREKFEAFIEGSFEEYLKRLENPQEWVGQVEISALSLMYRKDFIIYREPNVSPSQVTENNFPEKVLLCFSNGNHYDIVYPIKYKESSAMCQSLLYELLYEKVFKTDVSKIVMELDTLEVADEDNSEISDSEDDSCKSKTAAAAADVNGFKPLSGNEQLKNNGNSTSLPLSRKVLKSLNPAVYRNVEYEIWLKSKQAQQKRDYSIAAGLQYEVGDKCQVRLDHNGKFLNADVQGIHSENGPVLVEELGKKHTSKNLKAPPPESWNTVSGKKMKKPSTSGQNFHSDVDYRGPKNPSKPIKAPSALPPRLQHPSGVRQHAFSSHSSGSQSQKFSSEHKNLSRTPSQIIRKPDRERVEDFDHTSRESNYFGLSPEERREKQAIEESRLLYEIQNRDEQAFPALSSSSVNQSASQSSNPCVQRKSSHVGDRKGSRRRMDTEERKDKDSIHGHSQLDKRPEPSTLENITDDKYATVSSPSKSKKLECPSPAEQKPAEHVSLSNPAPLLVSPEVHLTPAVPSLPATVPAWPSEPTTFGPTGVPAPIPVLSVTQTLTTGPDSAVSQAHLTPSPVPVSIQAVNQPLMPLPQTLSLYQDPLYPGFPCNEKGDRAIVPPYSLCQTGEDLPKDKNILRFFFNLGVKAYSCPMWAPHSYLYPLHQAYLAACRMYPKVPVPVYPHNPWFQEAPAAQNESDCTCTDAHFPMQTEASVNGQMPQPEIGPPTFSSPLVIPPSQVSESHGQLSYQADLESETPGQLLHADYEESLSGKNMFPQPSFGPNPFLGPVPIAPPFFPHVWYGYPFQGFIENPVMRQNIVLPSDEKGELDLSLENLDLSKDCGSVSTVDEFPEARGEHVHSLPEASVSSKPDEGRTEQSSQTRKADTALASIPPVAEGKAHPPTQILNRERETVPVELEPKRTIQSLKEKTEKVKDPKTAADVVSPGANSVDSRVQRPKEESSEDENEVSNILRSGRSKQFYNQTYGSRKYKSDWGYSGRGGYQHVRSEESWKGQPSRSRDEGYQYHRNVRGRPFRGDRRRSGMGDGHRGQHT
Outline: as §1

[9] = molecular target: T5, OTUD5 (UniProt Q96G74)
T5 sequence (whole entry): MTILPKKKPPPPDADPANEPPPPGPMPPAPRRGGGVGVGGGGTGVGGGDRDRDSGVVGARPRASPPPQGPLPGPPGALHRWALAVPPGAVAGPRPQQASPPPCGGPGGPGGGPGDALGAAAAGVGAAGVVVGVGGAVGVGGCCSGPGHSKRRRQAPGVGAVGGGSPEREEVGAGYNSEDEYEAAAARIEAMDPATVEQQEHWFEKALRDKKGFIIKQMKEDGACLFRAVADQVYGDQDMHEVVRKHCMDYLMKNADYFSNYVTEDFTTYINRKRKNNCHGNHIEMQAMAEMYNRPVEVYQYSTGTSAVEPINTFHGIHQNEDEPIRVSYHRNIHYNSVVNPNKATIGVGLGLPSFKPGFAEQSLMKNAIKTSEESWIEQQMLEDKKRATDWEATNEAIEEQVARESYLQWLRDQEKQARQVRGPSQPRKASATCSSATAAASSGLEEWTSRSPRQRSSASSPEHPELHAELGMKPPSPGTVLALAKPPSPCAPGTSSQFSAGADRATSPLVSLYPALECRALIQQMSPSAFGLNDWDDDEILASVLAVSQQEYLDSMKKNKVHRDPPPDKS
Outline: as §1

Measured: log2 ratio of Biotin-Ahx-Ub-VS probe labelling

Chain of EIF3F (O00303 whole entry): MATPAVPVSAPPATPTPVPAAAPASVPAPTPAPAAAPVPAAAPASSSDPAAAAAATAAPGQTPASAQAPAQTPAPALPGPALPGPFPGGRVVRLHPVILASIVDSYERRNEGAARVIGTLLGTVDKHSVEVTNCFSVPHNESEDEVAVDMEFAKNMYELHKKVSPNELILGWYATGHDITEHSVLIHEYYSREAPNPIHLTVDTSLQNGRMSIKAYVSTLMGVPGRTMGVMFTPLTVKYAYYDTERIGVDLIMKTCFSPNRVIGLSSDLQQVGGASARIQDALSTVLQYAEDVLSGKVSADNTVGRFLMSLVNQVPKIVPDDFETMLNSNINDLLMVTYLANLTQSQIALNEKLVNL
Chain of EIF3H (O15372 whole entry): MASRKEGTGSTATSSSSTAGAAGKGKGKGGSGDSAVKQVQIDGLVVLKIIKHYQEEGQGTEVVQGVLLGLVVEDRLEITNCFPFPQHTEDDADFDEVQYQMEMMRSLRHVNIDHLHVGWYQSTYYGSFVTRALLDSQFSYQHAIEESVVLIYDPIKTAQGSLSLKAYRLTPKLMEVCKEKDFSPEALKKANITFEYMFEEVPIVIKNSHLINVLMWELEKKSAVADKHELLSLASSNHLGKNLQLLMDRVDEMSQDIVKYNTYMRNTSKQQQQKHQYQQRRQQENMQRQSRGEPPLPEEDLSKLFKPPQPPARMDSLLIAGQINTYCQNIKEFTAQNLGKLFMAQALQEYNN
Chain of ATXN3 (P54252 whole entry): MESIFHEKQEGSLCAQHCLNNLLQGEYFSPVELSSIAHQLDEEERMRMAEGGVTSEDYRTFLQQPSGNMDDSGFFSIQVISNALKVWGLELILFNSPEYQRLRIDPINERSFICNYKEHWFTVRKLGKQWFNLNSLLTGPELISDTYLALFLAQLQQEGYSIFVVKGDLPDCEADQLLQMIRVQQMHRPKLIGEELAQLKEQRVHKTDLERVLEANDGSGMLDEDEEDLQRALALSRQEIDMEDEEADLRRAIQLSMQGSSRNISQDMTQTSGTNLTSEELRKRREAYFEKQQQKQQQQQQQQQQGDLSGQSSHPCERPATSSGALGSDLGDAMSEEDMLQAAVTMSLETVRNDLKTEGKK
Chain of OTUB1 (Q96FW1 whole entry): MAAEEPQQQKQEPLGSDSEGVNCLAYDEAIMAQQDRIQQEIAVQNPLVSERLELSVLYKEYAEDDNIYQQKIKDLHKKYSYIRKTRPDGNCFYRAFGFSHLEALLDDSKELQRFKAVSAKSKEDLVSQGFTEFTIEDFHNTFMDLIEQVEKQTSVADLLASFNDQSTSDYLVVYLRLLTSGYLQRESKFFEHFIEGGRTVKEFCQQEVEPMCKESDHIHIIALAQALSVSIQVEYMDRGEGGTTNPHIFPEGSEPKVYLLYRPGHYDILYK

CNC(=O)C1CCN(C(=O)CCl)CC1
inactive: [1] 0.0075 | [2] -0.0902 | [3] -0.309 | [4] -0.0903 | [5] 0.232 | [6] 0.31 | [7] -0.105 | [8] 0.0041 | [9] -0.381
